8 molecules from PubChem BioAssay (NCI) can be followed below.

The panel holds about 83,000 compounds, 20% with a hit somewhere; the sample as a whole holds those more often.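 Plates (96-well) were seeded with cells, treated with compound at one concentration, and incubated for 48 hours before percent growth was determined.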 A number with no mark means an inactive call. Activity calls are given as the source filed them. Rule for the calls: active = growth percent below 10; inactive = the rest.

Test systems include NCI-H23 lung; NCI-H226 lung; NCI-H322M lung; HOP-62 NSCLC; NCI-H460 lung; HOP-92 NSCLC; NCI-H522 lung; A549/ATCC NSCLC; 786-0 renal; COLO 205 colon; DU-145 prostate; K-562 leukemia; MALME-3M melanoma; MDA-MB-231 breast; RXF 393 renal; SF-268 CNS; SF-295 CNS; SF-539 CNS; UACC-257 melanoma; M14 melanoma.
What all share (assay): NCI-60 one-dose screen, 48 h (100 = growth as untreated, 0 = no growth, -100 = all killed)
Conditions in all cases: 10 µM unless noted

As for `O=C(NCCNc1nccc(-c2c(-c3cccc(O)c3)nc3sccn23)n1)c1cccc(C(F)(F)F)c1`, the growth was 81% in the experiment with NCI-H23 lung; 88.5% in the experiment with NCI-H226 lung; 103% with NCI-H322M lung; 114% in the experiment with HOP-62 NSCLC; 85.7% in the experiment with NCI-H460 lung; 83.8% in the experiment on HOP-92 NSCLC. Moreover, the growth is 48.5% in the experiment with NCI-H522 lung; 71.3% with A549/ATCC NSCLC; 89.3% in the experiment on 786-0 renal; 71.1% in the experiment with COLO 205 colon; 91.4% with DU-145 prostate; 56.2% with K-562 leukemia. For the same molecule, the growth in the experiment on MALME-3M melanoma was 0.753% (active); with MDA-MB-231 breast it was 76.2%; in the experiment with RXF 393 renal it was 79.9%; in the experiment with SF-268 CNS, 86.7%; with SF-295 CNS, 69.6%; in the experiment with SF-539 CNS, 100%. In addition, the values for the growth in the experiment with UACC-257 melanoma and in the experiment with M14 melanoma were 14.4% and 17.5%, respectively.

For the molecule `Cc1nccc2c3ccc(OCc4cn(Cc5ccc(Br)cc5)nn4)cc3n(CCCc3ccccc3)c12`, the growth is 82.5% with NCI-H23 lung; 88.9% with NCI-H226 lung; 85.9% in the experiment with NCI-H322M lung; 62% in the experiment on HOP-62 NSCLC; 89.5% in the experiment with NCI-H460 lung; 77.9% with HOP-92 NSCLC. Moreover, the growth is 59.4% in the experiment on NCI-H522 lung; 82.6% in the experiment on A549/ATCC NSCLC; 67% with 786-0 renal; 92.4% in the experiment on COLO 205 colon; 91.9% in the experiment on DU-145 prostate; 75.5% with K-562 leukemia. Moreover, the growth in the experiment with MALME-3M melanoma is 92.9%; with MDA-MB-231 breast, 79.3%; in the experiment with RXF 393 renal, 82%; with SF-268 CNS, 81%; in the experiment on SF-295 CNS it was 86.2%; in the experiment with SF-539 CNS it was 77%. Besides, the growth with UACC-257 melanoma was 99.3%; with M14 melanoma, 103%.

Consider `CCCCCCCCCCCCCCCCNc1ccccc1`, for which the growth in the experiment with NCI-H23 lung was 102%; with NCI-H226 lung, 99.8%; with NCI-H322M lung, 83.8%; with HOP-62 NSCLC, 105%; in the experiment on NCI-H460 lung it was 105%; in the experiment on HOP-92 NSCLC, 97.7%. Moreover, the growth in the experiment on NCI-H522 lung was 64.6%; with A549/ATCC NSCLC, 59.7%; with 786-0 renal, 81.4%; in the experiment with COLO 205 colon it was 113%; in the experiment with DU-145 prostate, 107%; with K-562 leukemia it was 79.8%. Also, the growth with MALME-3M melanoma is 114%; in the experiment on MDA-MB-231 breast it was 104%; in the experiment on RXF 393 renal it was 110%; in the experiment with SF-268 CNS, 86.6%; in the experiment on SF-295 CNS, 102%; with SF-539 CNS, 97.1%. The growth was 82.3% with UACC-257 melanoma and 106% in the experiment on M14 melanoma.

Take `COc1ccc(/C=C/C(=O)/C=C(/C=C/c2ccc(OC)c(OC)c2OC)OB(F)F)c(OC)c1OC`: the growth was 37.3% in the experiment on NCI-H23 lung; 75.6% in the experiment with NCI-H226 lung; 91.8% with NCI-H322M lung; 70.4% in the experiment on HOP-62 NSCLC; 43.6% in the experiment on NCI-H460 lung; 79.5% in the experiment with HOP-92 NSCLC. The growth is 16.3% in the experiment with NCI-H522 lung; 55.7% in the experiment on A549/ATCC NSCLC; 14.1% in the experiment with 786-0 renal; 7.86% (active) with COLO 205 colon; 42.9% in the experiment on DU-145 prostate; 9.46% (active) in the experiment with K-562 leukemia. Besides, the growth was 16.4% in the experiment with MALME-3M melanoma; 7.37% (active) with MDA-MB-231 breast; 6.5% (active) in the experiment with RXF 393 renal; 31.9% in the experiment on SF-268 CNS; 56.4% in the experiment with SF-295 CNS; 32.9% with SF-539 CNS. The figures for the growth in the experiment with UACC-257 melanoma and with M14 melanoma were 37% and 19.1%, respectively.

With `COc1cccc(C2CC(c3cc(OC)c(OC)c(OC)c3)=NN2)c1` (stereo not given), the growth was 89.6% in the experiment with NCI-H23 lung; 91.7% in the experiment on NCI-H226 lung; 99.6% with NCI-H322M lung; 83% in the experiment on HOP-62 NSCLC; 93.7% with NCI-H460 lung; 80% in the experiment with HOP-92 NSCLC. Further, the growth in the experiment on NCI-H522 lung is 80.3%; in the experiment with A549/ATCC NSCLC, 84.4%; in the experiment with 786-0 renal, 86.9%; with COLO 205 colon, 106%; in the experiment with DU-145 prostate it was 104%; with K-562 leukemia it was 14.5%. Also, the growth with MALME-3M melanoma is 91.6%; in the experiment with MDA-MB-231 breast, 98%; with RXF 393 renal, 83.8%; in the experiment on SF-268 CNS it was 93%; with SF-295 CNS, 81.8%; in the experiment with SF-539 CNS it was 92.2%. Besides, the growth in the experiment on UACC-257 melanoma was 99.4%; in the experiment with M14 melanoma it was 83%.

For the molecule `C[C@]12O[C@H]1[C@H](O)c1c(cc(O)c3c1C(=O)c1cccc(O)c1-3)C2=O`, the growth is 99% in the experiment with NCI-H23 lung; 85.7% with NCI-H226 lung; 102% with NCI-H322M lung; 96.5% in the experiment with HOP-62 NSCLC; 99.1% in the experiment with NCI-H460 lung; 101% in the experiment on HOP-92 NSCLC. The growth was 87.8% in the experiment with NCI-H522 lung; 92.9% in the experiment with A549/ATCC NSCLC; 104% with 786-0 renal; 106% in the experiment on COLO 205 colon; 111% in the experiment on DU-145 prostate; 93.9% in the experiment with K-562 leukemia. For the same molecule, the growth with MALME-3M melanoma is 100%; with MDA-MB-231 breast it was 94%; with RXF 393 renal, 123%; in the experiment with SF-268 CNS, 107%; in the experiment on SF-295 CNS, 102%; in the experiment with SF-539 CNS it was 99.6%. Also, the growth is 89% in the experiment on UACC-257 melanoma and 89.8% with M14 melanoma.

For the molecule `S=c1n(CNc2ccc(Cl)nn2)nc(-c2cc(Cl)cc(Cl)c2Cl)n1/N=C/c1ccc(Cl)cc1`, the growth was 88.5% with NCI-H23 lung; 96.1% in the experiment with NCI-H226 lung; 74.9% with NCI-H322M lung; 81.6% in the experiment with HOP-62 NSCLC; 110% with NCI-H460 lung; 34.3% in the experiment with HOP-92 NSCLC. In addition, the growth was 72.2% with NCI-H522 lung; 138% with A549/ATCC NSCLC; 81.9% in the experiment on 786-0 renal; 132% in the experiment with COLO 205 colon; 109% in the experiment on DU-145 prostate; 71.7% in the experiment with K-562 leukemia. The growth in the experiment with MALME-3M melanoma is 89.3%; in the experiment with MDA-MB-231 breast, 92.9%; in the experiment with RXF 393 renal it was 149%; in the experiment on SF-268 CNS, 107%; in the experiment with SF-295 CNS it was 70%; with SF-539 CNS, 101%. Also, the growth in the experiment with UACC-257 melanoma was 106%; in the experiment on M14 melanoma it was 55.8%.

Take `COc1ccc(-c2nn(-c3ccc(NC(=O)c4cc(C(F)(F)F)cc(C(F)(F)F)c4)cc3)cc2-c2ccncc2)cc1Cl`: the growth in the experiment with NCI-H23 lung is 72.1%; in the experiment with NCI-H226 lung it was 91.1%; in the experiment with NCI-H322M lung it was 87.4%; with HOP-62 NSCLC it was 67%; in the experiment with NCI-H460 lung, 57.7%; in the experiment with HOP-92 NSCLC it was 48.7%. The growth in the experiment on NCI-H522 lung was 71.2%; in the experiment on A549/ATCC NSCLC, 59.5%; in the experiment on 786-0 renal it was 44.1%; with COLO 205 colon, 85.6%; in the experiment on DU-145 prostate, 76.7%; in the experiment on K-562 leukemia it was 29%. Moreover, the growth in the experiment with MALME-3M melanoma is 95.1%; with MDA-MB-231 breast it was 49.3%; with RXF 393 renal, -6.8% (active); in the experiment with SF-268 CNS it was 68.7%; in the experiment with SF-295 CNS, 33.1%; in the experiment with SF-539 CNS, 67.7%. The growth was 78.8% with UACC-257 melanoma and 40.1% with M14 melanoma.
